Assay results published in PubChem BioAssay AID2732 (Emory University Molecular Libraries Screening Center, 2010).
Among all 220,000 compounds or so, about 8,200 (3.7%) were called active. What follows is part of a selection rich in actives, with near analogues and random picks from the rest. Values without a mark were called inactive.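 Rule for the calls: active = compounds that reduced the stress-induced luciferase reporter signal by more than about 70% of percent inhibition (limit read from the data); inactive = the rest.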

Experiment: blockers of ER-stress CHOP reporter expression – cell-based, unfolded protein response, luciferase reporter, primary screen (AID 2732);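 note: 0% = tunicamycin plus vehicle and 100% = wells without tunicamycin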
Details: CHO-K1 CHOP-promoter luciferase, tunicamycin-induced, 15-18 h; at 10 µM; stronger effect = higher value

| SMILES | inhibition |
| --- | --- |
| O=C(Nc1ccc(Cl)cc1)Nc1ccc(C(=O)N2CCOCC2)cc1 | 33.4% |
| Cc1nn(-c2ccccc2)c(=O)c2noc(C)c12 | 1.49% |
| COc1ccc(N=Nc2ccc(O)c(P(=O)(c3ccccc3)c3ccccc3)c2)cc1 | 2.83% |
| CC(C)(C)NC(=O)NC(=O)COC(=O)C1(C)CC1(Cl)Cl (stereo not given) | 6.38% |
| COc1ccc(/C=N/NC(=O)c2ccccc2)cc1OS(=O)(=O)c1ccccc1 | 7.47% |
| CCOC(=O)CN(C(=O)COc1nc(C)cc(C)c1C#N)c1ccc(Cl)cc1 | 23.1% |
| Cc1cc(N)n(-c2ccc(S(=O)(=O)N3CCCC3)cc2[N+](=O)[O-])n1 | 7.68% |
| COc1ccc(-c2nn(C)c(=O)c3ccccc23)cc1CNC(=O)C1CCCCC1 | 4.54% |
| O=C(NC1CC1)c1ccc(-c2ccccc2)cc1 | -3.76% |
| Cn1c(=O)c2c(nc(SCC(=O)Nc3ccccc3N3CCCCC3)n2C)n(C)c1=O | 21.7% |
| CCOC(=O)c1c(NC(=S)NC(=O)c2ccco2)sc2c1CCCC2 | 85% (active) |
| CC1=NNC(=O)C1CCC(=O)N/N=C(\C)c1ccc(Cl)cc1 (stereo not given) | 5.21% |
| Cc1ccc(SCc2c(C(=O)N/N=C/C3CC=CCC3)nnn2-c2nonc2N)cc1 (stereo not given) | 36.4% |
| CCCCCn1c(SCCC(C)C)nc2c1c(=O)[nH]c(=O)n2C | 97.9% (active) |
| COC(=O)c1c(C)oc(C)c1S(=O)(=O)Nc1ccc(C(C)C)cc1 | 8.63% |
| Cc1cc(-c2n[nH]c(=S)n2/N=C/c2ccco2)n[nH]1 | -10.9% |
| CCCCCCc1cc2cc(-c3nnc(-c4ccccc4)o3)c(=O)oc2cc1O | 95.9% (active) |
| Cc1ccc(C(=O)N2CCN(C3CCCCC3)CC2)s1 | 12.7% |
| COCc1cc(=O)[nH]c(SC)n1 | -4.77% |
| NC(N)=Nc1nc2ccc(Br)cc2c(=O)[nH]1 | 74.1% (active) |

| SMILES | inhibition |
| --- | --- |
| CCCC(=O)Nc1nnc(-c2ccccc2)o1 | 0.67% |
| COCC(=O)N=Nc1c(O)[nH]c2ccccc12 | -14.7% |
| Cc1cc(NC(=O)CN2CCCC(C)C2)n(-c2nc3ccccc3s2)n1 (stereo not given) | 52.1% |
| COc1ccccc1-n1cn[nH]c1=S | 11.5% |
| COc1ccccc1NC(=O)CSc1nc2sc(C)c(C)c2c(=O)n1Cc1ccco1 | -22.1% |
| Cc1ccc(C)c(S(=O)(=O)N2CCN(CC(=O)Nc3ccc([N+](=O)[O-])cc3)CC2)c1 | 42% |
| Cc1cc(C)nc(S/C=C/C(=O)c2ccccc2)n1 | 24.8% |
| COCCN1C2=C(COC(C)(C)C2)C(=S)NC1c1ccccc1 (stereo not given) | 12.9% |
| O=C(Nc1cccc(-c2nc3ccccc3[nH]2)c1)c1ccc(C(=O)Nc2cccc(-c3nc4ccccc4[nH]3)c2)cc1 | -38.4% |
| COC(=O)/C=C(\Oc1ccccc1)C1(O)CCCCC1 | 7.27% |
| CN(C)C(=O)c1coc2nc3ccccc3nc12 | 20.5% |
| Cn1c(SCC(=O)c2ccc(F)cc2)nnc1-c1ccccn1 | 6.32% |
| Cc1ccc(Oc2cc(NC(=O)CCCn3nc(C)c([N+](=O)[O-])c3C)cc([N+](=O)[O-])c2)cc1 | 71.1% (active) |
| COc1ccc2nc(NC(=O)NC3CCCCC3)sc2c1 | 26.1% |
| Cc1cc(=O)[nH]c(SCC(=O)Nc2ccc(Br)cc2)n1 | 28.6% |
| O=C(COc1ccc([N+](=O)[O-])cc1Cl)Nn1cnnc1 | -0.23% |
| CCOc1ccc2nc(Nc3nc4ccc(NC(C)=O)cc4s3)sc2c1 | 106% (active) |
| COc1ccc(C(=O)Nc2ccc(CN3CCOCC3)cc2)cc1 | -29.9% |
| O=C(C1=C(O)C(=O)N(CCOCCO)C1c1ccccn1)c1cccs1 (stereo not given) | 8.68% |
| Cn1c(SCC(=O)N/N=C/c2ccc(O)c(O)c2)nc2ccccc21 | -4.19% |

| SMILES | inhibition |
| --- | --- |
| COc1ccc(-c2cc(C(F)(F)F)nc(S(C)(=O)=O)n2)cc1OC | 109% (active) |
| O=C1CCCCC1C(=O)c1ccccc1 (stereo not given) | 8.57% |
| O=C(Nc1ccc(S(=O)(=O)Nc2nccs2)cc1)c1cc(=O)[nH]c2ccccc12 | 19.9% |
| CCOC(=O)c1c(N)nn(C(=O)c2ccccc2)c1-c1ccccc1 | 72.5% (active) |
| CCOc1ccc(/C(O)=C2\C(=O)C(=O)N(c3ccc(OC)cc3)C2c2ccccc2[N+](=O)[O-])cc1 (stereo not given) | -9.44% |
| Cc1ccc(NC(=O)/C(=C/c2ccc([N+](=O)[O-])cc2)NC(=O)c2ccccc2)cc1 | 104% (active) |
| C=CCSc1nc(N)cc(=O)[nH]1 | 14.8% |
| CCOC(=O)c1ccc(N2C(=O)CC(N3CCN(C(=O)c4ccccc4)CC3)C2=O)cc1 (stereo not given) | 14.7% |
| COc1cc(/C=C2/C(=O)NN(c3ccc(F)cc3)C2=O)cc([N+](=O)[O-])c1O | 0.68% |
| CCn1c(/C=C/c2ccc([N+](=O)[O-])o2)nc2ccccc2c1=O | 5.31% |
| O=C(Nc1cccc(C(F)(F)F)c1)c1cnccn1 | -10.5% |
| CO/N=C/c1ccc(N2CCN(C(=O)c3cccc(Cl)c3)CC2)c([N+](=O)[O-])c1 | 71.8% (active) |
| Cc1onc(-c2ccccc2)c1C(=O)N=C(N)c1ccc(Cl)cc1 | 6.38% |
| CCOC(=O)c1sc(NC(=O)CSc2nnc(-c3ccco3)o2)c(C(=O)OCC)c1C | 19.2% |
| CCOC(=O)CC1C(=O)NCCN1c1nc2c(C)cccn2c(=O)c1/C=C1\SC(=S)N(C(C)CC)C1=O (stereo not given) | 5.91% |
| CC1CCN(c2ccc([N+](=O)[O-])c(SCCO)c2)CC1 | 7.43% |
| CCC(C)Cn1c(O)cc2nn(-c3nc4ccccc4s3)c(=O)c-2c1C (stereo not given) | 83.7% (active) |
| CC(C)(C)c1cc(P(=O)(c2ccccc2)c2ccccc2)ccc1O | 9.08% |
| CCn1c(CNC(=O)c2ccco2)nnc1SCC(=O)Nc1cccc(F)c1 | -0.15% |
| CCNS(=O)(=O)c1ccc(NC(=O)Nc2cccc(C(F)(F)F)c2)cc1 | 87.4% (active) |
